EBV LMP1 NFkB: inhibitors of Epstein-Barr LMP1-induced NF-kappaB reporter; LMP1-induced NF-kappaB luciferase reporter cells, luminescence; inhibition, % at 12.5 µM; hit rate 0.69% among 350,000; AID 504558; in the data active = inhibition above about 41%
HSP90 inh: blocks HSP90-mediated luciferase refolding in reticulocyte lysate; Rabbit reticulocyte lysate, luciferase refolding luminescence, 3 h; inhibition, % at 5.6 µM; hit rate 0.91% among 290,000; AID 1789;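 active = inhibition above the screen-wide mean plus 3 SD, computed separately per campaign, cut at about 16% in these data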;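 note: inhibitors lower the luminescence because luciferase stays unfolded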
HSF1 inh: HSF1 inhibition; NIH3T3-HGL HSE-luciferase, MG132-induced, luminescence 8 h; hits give low values; activity change, negative = inhibition, % at 7.5 µM (by protocol); hit rate 0.77% among 300,000; AID 2098;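 active = more than half of replicate wells show activity change below -50%, luminescence cut by over half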;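 note: luciferase reports HSF-1 transcriptional activity via heat shock element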
HSF-1 act: increases HSF-1 driven luciferase reporter signal; NIH3T3-HGL HSF-1 luciferase reporter, MG132, 8 h; 100% = twice DMSO control signal; activation, % at 9 µM; hit rate 1.7% among 300,000;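 active = mean replicate activation of at least 50% with a set share of replicates each reaching 50%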
TROY signal inh: inhibitors of TROY-dependent NF-kB signaling; hit rate 0.98% among 360,000; inhibition, % at 10 µM; Q293 LMP1-TROYcd NF-kB luciferase reporter, 4 h;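 active = compounds whose plate-normalised and pattern-corrected inhibition of the luciferase reporter signal at the single screening dose is 50% or more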
TWEAK Fn14 block: TWEAK-Fn14 signaling inhibition. TWEAK-stimulated Fn14 reporter cells, luciferase luminescence, 8 h. inhibition, % at 10 µM. hit rate 2% among 360,000. AID 1159606; in the data active = inhibition above about 50%
Hits are given with their value; - = inactive; . = not tested or not shown. This is a sample that favours compounds with a hit; in the whole collection about 4.7% have one here.

SMILES | EBV LMP1 NFkB | HSP90 inh | HSF1 inh | HSF-1 act | TROY signal inh | TWEAK Fn14 block
O=C(Nc1cc(Sc2nc3ccccc3s2)cc([N+](=O)[O-])c1)c1ccccc1 | - | - | - | - | - | 63
O=C(Cc1ccc(Cl)cc1)Nc1ccc(N2CCN(C(=O)c3ccco3)CC2)cc1 | - | - | - | 80 | - | -
COc1cc(NC(=O)CCn2c(=S)[nH]c3ccccc3c2=O)cc(OC)c1OC | - | . | . | . | - | -
CC(=O)Cn1ncc(Br)c(Br)c1=O | - | - | -94 | - | 65 | 86
CCCCNc1c(-c2ccc(OC)c(Sc3ccc(OC)cc3)c2)nc2ccccn12 | - | . | - | - | - | 57
Nc1ccn([C@@H]2O[C@H](CNCc3cccc(OC4CCCC4)c3)[C@@H](O)[C@H]2O)c(=O)n1 | - | . | . | . | - | -
O=C(CC[C@H]1O[C@@H](n2cnc3c(NC(=O)c4ccccc4)ncnc32)[C@H](O)[C@@H]1O)NCc1nc2ccccc2[nH]1 | . | . | . | . | - | -
C(=N\N1CCN(C2c3ccccc3-c3ccccc32)CC1)/c1ccccn1 | - | - | - | - | - | -
COc1cc(CNC(=O)Nc2nnc([C@@H]3C[C@H](O)[C@@H](CO)O3)s2)cc(OC)c1OC | . | . | . | . | - | -
Oc1ccccc1/C=N/Nc1nc2ccccc2o1 | - | - | - | - | - | -
COc1ccc(C2C(C)C(=O)C(C)C(c3ccc(OC)cc3)N2N=O)cc1 (stereo not given) | - | . | . | . | - | -
c1ccc(NN=C(c2ccccc2)c2cccs2)cc1 | - | . | . | . | - | -
CC(=O)c1cccc(NC(=O)N2CCCC2C(=O)Nc2c(C)cccc2C)c1 (stereo not given) | - | - | - | - | - | -
OC1CCN(c2c3c(nc4cc(-c5cccc(F)c5)nn24)CCCC3)CC1 | - | - | - | - | - | -
COCCOC(=O)c1[nH]c2c(c1C)C(=O)C(C(=O)OC)C(C)C2 (stereo not given) | - | - | - | - | - | -
C/C(=N\NC(=O)NC1CCCCC1)C1CCCCC1 | - | - | - | - | - | -
CC(=O)c1cn(CC(=O)Nc2ccccc2C)c2ccccc12 | - | - | -80 | - | - | -
CC(Oc1ccc(Cl)cc1Cl)C(=O)Nc1ccc2oc(-c3ccncc3)nc2c1 (stereo not given) | - | - | - | - | 59 | 54
Cc1ccc(-n2c(SCC(=O)Nc3cc(S(=O)(=O)N4CCOCC4)ccc3Cl)nc3ccccc3c2=O)cc1 | - | - | - | 73 | - | -
N#Cc1cc2c(nc1SCC(=O)N1CCCCC1)CCCCC2 | - | - | - | - | 56.1 | -
COc1ccc(OC)c(N(CCN2C(=O)c3ccccc3C2=O)C(=O)CCl)c1 | - | . | . | . | - | -
COc1ccc(/C=N/Nc2nc3ccccc3o2)cc1O | - | - | - | - | - | 72
CCc1ccccc1N(CC(=O)NC1CCCCC1)C(=O)CCCC(=O)Nc1ccccn1 | - | - | - | - | - | 80
COc1cc(/C=N/NC(=O)c2cccc(S(=O)(=O)N3CCOCC3)c2)cc(OC)c1O | 65.4 | - | - | - | - | -
CCc1nc(Nc2ccc3c(c2)OCCO3)c2oc3ccccc3c2n1 | - | - | - | - | - | 79
SMILES | EBV LMP1 NFkB | HSP90 inh | HSF1 inh | HSF-1 act | TROY signal inh | TWEAK Fn14 block
CC(C)[C@H](NC(=O)c1ccc(Cl)cc1Cl)C(=O)OCc1nc2ccsc2c(=O)[nH]1 | - | . | . | . | - | -
O=C(N/N=C/c1sc(=O)n(-c2ccccc2)c1Cl)c1ccccc1 | - | - | - | 66.1 | - | -
Cc1c(CN(C)C(=O)C2CCC(=O)N(Cc3ccccc3F)C2)[nH]c2ccccc12 (stereo not given) | - | . | . | . | - | -
Cc1ccc(Nc2nc(NCCCN3CCOCC3)nc(N)c2[N+](=O)[O-])cc1 | - | - | - | 69 | - | -
Cc1cc2nc(-c3ccccc3)c(Cc3ccccc3)n2c(C)c1Br | . | . | . | . | - | -
COC(=O)[C@@]1(Cc2ccccc2)[C@H]2C(=O)N(Cc3ccccc3)C(=O)[C@H]2[C@H]2CN=C(SCC3CC3)N21 | - | . | . | . | - | -
c1ccc(COc2ccc(-c3cc4nc(NCCCn5ccnc5)ccn4n3)cc2)cc1 | . | . | . | . | - | -
Oc1ccc(-c2cccc(-c3ccc(O)cc3)n2)cc1 | - | - | - | - | - | -
Cc1ccc(C(=O)SC2=NCCS2)cc1 | - | - | - | - | - | 60.1
Nc1nccc(SCc2ccc(Cl)cc2Cl)n1 | - | . | . | . | - | 57
Cc1cc2nc(-c3ccc(C#N)cc3)c(Cc3ccsc3)n2c(C)c1Br | . | . | . | . | - | -
Cc1nc2sccn2c(=O)c1S(=O)(=O)N1CCN(c2ccccc2F)CC1 | . | . | . | . | - | -
Cc1nc2ccc(NC(=O)c3ccccc3)cc2s1 | - | - | - | - | - | -
Nc1nn(-c2ccccc2)c(N)c1N=Nc1ccccc1F | - | - | - | 59.2 | - | -
O=Cc1ccc(OCc2ccc3c(c2)OCO3)cc1 | - | - | - | - | - | -
CC(C)c1ccc(/C=C2\C(=O)N(CCN3CCOCC3)C(=S)N2C)cc1 | - | - | - | 66.3 | - | -
O=[N+]([O-])c1ccc2c(c1)nc1n2CCN(CC2CCCO2)C1 (stereo not given) | - | - | - | - | - | -
Cc1[nH]c2ccccc2c1/C=C/c1nc2ccccc2c(=O)n1CCO | - | - | - | - | 55 | -
O=[N+]([O-])c1ccc(NN=Cc2cccc(O)c2)nc1 | - | . | . | . | - | -
CSCCC(NC(=O)OCc1ccccc1)NC(=O)OCc1ccccc1 | . | . | . | . | - | -
Cc1nnc(SCC2=C(C(=O)O)N3C(=O)C(NC(=O)c4cccc(F)c4F)C3SC2)s1 (stereo not given) | - | - | - | 63.4 | - | -
N#Cc1cc2c(nc1SCC(=O)O)CCCC2 | - | - | - | - | - | -
COc1ccc2nc(NC(=O)c3ccc([N+](=O)[O-])o3)sc2c1 | - | - | - | 132 | - | -
N#Cc1ccccc1OCc1nnc(-c2ccccc2Br)o1 | - | - | - | 82.6 | - | -
OC1c2c(F)cccc2N=C2CCCCN21 (stereo not given) | . | . | . | . | - | -
Brc1ccc(-c2nnc(-c3ccccc3Br)o2)cc1 | - | - | - | - | - | -
N#Cc1c(F)cccc1N1CCOCC1 | - | - | - | - | . | 87
COc1cc(C(=O)NCCSc2ccc(F)cc2)cc(OC)c1OC | - | - | - | 65.6 | - | -
CCCCn1nnnc1C(c1ccccc1)N1CCN(c2ncccc2C(F)(F)F)CC1 (stereo not given) | . | . | . | . | - | -

Assay outcomes: PubChem BioAssay, several laboratories
